# The whole screen tested about 310,000 compounds, of which about 14,000 (4.5%) showed an effect of 50% or more. The effect is printed as a negative number. Only a selection was taken, and strong results are over-represented in it overall.
# Target: human ether-à-go-go-related gene (hERG) potassium channel (human, UniProt Q12809)
# Assay: primary screen, population patch clamp on CHO cells stably expressing hERG; higher = less effect of the substance
# 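Also: peak tail current of the secondary pulse compared with the same well before compound.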
# Sequence of human ether-à-go-go-related gene (hERG) potassium channel (Q12809 whole entry, looked up): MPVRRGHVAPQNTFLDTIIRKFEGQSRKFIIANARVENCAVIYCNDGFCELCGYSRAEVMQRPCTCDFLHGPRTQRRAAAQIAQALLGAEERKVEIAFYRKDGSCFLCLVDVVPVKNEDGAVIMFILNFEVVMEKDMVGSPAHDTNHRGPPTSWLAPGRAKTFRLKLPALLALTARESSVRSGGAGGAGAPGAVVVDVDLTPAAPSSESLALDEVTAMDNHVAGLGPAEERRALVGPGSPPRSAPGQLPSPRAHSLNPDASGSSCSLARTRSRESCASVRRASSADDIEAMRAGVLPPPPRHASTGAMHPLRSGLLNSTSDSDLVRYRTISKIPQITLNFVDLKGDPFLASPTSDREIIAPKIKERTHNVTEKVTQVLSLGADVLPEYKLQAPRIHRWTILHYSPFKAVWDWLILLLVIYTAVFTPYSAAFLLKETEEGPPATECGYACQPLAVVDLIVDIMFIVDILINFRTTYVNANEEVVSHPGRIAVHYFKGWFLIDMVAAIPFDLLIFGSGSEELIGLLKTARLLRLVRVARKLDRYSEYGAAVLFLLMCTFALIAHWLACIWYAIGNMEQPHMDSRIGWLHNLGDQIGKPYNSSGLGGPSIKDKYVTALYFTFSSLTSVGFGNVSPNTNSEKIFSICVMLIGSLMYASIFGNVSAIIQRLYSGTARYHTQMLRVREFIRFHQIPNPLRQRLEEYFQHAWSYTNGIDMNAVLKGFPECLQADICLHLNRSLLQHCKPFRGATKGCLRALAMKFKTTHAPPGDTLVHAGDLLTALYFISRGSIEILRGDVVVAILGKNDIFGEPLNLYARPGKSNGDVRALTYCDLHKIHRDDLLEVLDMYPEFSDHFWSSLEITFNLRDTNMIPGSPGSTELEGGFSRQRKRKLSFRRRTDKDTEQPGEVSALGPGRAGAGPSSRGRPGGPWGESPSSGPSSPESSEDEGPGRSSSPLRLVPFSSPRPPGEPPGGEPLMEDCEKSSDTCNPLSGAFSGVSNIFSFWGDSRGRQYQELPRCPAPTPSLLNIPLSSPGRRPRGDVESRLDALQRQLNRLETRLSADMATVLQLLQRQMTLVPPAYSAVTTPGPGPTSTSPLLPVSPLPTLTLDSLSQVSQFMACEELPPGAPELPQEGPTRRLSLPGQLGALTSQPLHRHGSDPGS
row,Compound,"hERG current change (%, negative = inhibition) at 10uM"
1,COc1ccc(C(=O)Nc2ccccn2)cc1S(=O)(=O)N1CCOCC1,-8.04%
2,CCC1CCCN1Cn1cnc2c([nH]c3ccc(C)cc32)c1=O (stereo not drawn),-67.1%
3,COc1ccccc1/C=C/CN1CCN(Cc2ccc(C)o2)C(CCO)C1 (stereo not drawn),-12%
4,Cc1ccc(C(=O)OCC(=O)N(C)c2ccccc2)cc1C,-9.59%
5,Cc1cc(C)c(C(=O)OCCNC(=O)c2cccnc2)cc1C,-17.3%
6,Cc1nc(NC(=O)c2cccnc2Cl)sc1C,4.14%
7,COc1ccc(-n2c(CNc3ccc(C)cc3)nnc2SCC(=O)Nc2nc(-c3ccccc3)cs2)cc1,-23.1%
8,COc1ccc(CNc2ncnc3ccccc23)cc1,21.7%
9,COC(=O)C(NC(=O)c1ccccc1Cl)(Nc1ncc(S(=O)(=O)c2ccc([N+](=O)[O-])cc2)s1)C(F)(F)F (stereo not drawn),-32.8%
10,N#Cc1ccc(C23CC4(C2)[C@H](CN(P(=O)(c2ccccc2)c2ccccc2)[C@@H]4c2ccccc2)C3c2ccc(Cl)nc2)cc1 (stereo partly drawn),-8%
11,Nc1nccnc1C(=O)OCC(=O)c1ccc[nH]1,-0.119%
12,COc1ccc(-c2oc3ncnc(N)c3c2-c2ccccc2)cc1,6.52%
13,Cc1cccc(COc2ccc(/C=C3/C(=O)N(C)C(=S)N3C)cc2)c1,15.7%
14,CN1CCC(N(C)C(=O)/C=C/c2cn(-c3ccccc3)nc2-c2cccs2)CC1.Cl,-22.3%
15,CC(C)Cc1cc(CN2CCC(CO)(Cc3ccccc3)CC2)[nH]n1,-71.6%
16,CCN(CC)CCC(C)OC(c1ccccc1)c1ccccc1.O=C(O)CC(O)(CC(=O)O)C(=O)O (stereo not drawn),-52.2%
17,Cc1ccc(C)c(OCc2cc(C(=O)N3CCN(C(=O)c4ccco4)CC3)no2)c1,-10.7%
18,O=C(OCCCN1CCCCC1)c1ccc(O)cc1,-54.6%
19,CSc1ccc(C(=O)C2CCCN(C(=O)c3ccc4c(c3)OCO4)C2)cc1 (stereo not drawn),-34%
20,CSCC[C@H](NC(=O)c1nn(C)c(=O)c2ccccc12)c1nc2ccccc2[nH]1,-3.07%

row,Compound,"hERG current change (%, negative = inhibition) at 10uM"
1,CSCCCN1CCCC(CO)(Cc2ccc(F)cc2)C1 (stereo not drawn),-30.1%
2,O=C(COC(=O)c1ccc2ncsc2c1)Nc1cccc(Cl)c1,2.07%
3,CCOc1ccc(S(=O)(=O)N2CCN(Cc3ccccc3)CC2)cc1,1.61%
4,CCOc1ccc(Nc2ncnc(N)n2)cc1,10.3%
5,O=C1CC(N2CCN(c3ccccc3)CC2)C(=O)N1c1cccc(Br)c1 (stereo not drawn),-1.92%
6,COc1ccc(N(CC(=O)NCc2ccc(Cl)cc2)S(=O)(=O)c2c(C)noc2C)cc1,15.1%
7,CC1c2[nH]c3ccccc3c2CCN1S(C)(=O)=O (stereo not drawn),3.54%
8,O=C(NN1CC(C(=O)OCc2ccccc2F)CC1=O)c1ccccc1 (stereo not drawn),-56.8%
9,O=C(COC(=O)CNC(=O)c1cccc(Br)c1)Nc1nnc(-c2ccccc2)o1,-0.546%
10,Cl.N=c1n(Cc2ccccc2Cl)c2ccccc2n1CC(O)c1ccco1 (stereo not drawn),-56.7%
11,O=C(c1nn(Cc2ccccc2)c(=O)c2ccccc12)N1CCc2ccccc2C1,-29%
12,Cc1cccc(NC(=O)CSc2nncn2-c2ccccn2)c1,-1.31%
13,CCCC(c1c(C)n(C)n(-c2ccccc2)c1=O)c1c(C)n(C)n(-c2ccccc2)c1=O,0.692%
14,Cc1ccc(NC(=S)NCCN2CCOCC2)cc1C,-5.31%
15,Cc1cc(C)nc(NC(N)=NCCc2c[nH]c3ccccc23)n1,11.6%
16,NC(=O)CC(NC(=O)Cc1ccc(Br)cc1)c1ccc(N2CCN(c3ccccn3)CC2)c([N+](=O)[O-])c1 (stereo not drawn),17.2%
17,O=C(OCCN1CCN(C2=NS(=O)(=O)c3ccccc32)CC1)c1cccc(Br)c1,-68.6%
18,O=c1cc(CNc2cc(C(F)(F)F)cc(C(F)(F)F)c2)nc2sccn12,-6.36%
19,Cl.Clc1cccc(CN2C3=NCCCN3c3ccccc32)c1,-75.4%
20,O=C(NCC(=O)N1CCN(C(=O)c2ccco2)CC1)c1ccc(Br)cc1,-53.9%

row,Compound,"hERG current change (%, negative = inhibition) at 10uM"
1,O=C(CCCN1C(=O)c2ccccc2C1=O)NCCCn1ccnc1,13.4%
2,CC1(C)c2[nH]c3ccccc3c2C[C@@H]2C(=O)N(Cc3ccccc3Cl)C(=O)N21,15.4%
3,COc1ccc(C(CNC(=O)COc2ccccc2C)N2CCCC2)cc1 (stereo not drawn),-40.8%
4,Cc1cccc(/C(N)=N/OC(=O)c2ccc(Cl)cc2Cl)c1,8.46%
5,CCCC[n+]1c(-c2ccc(Cl)cc2Cl)csc1Nc1ccccc1.[Cl-],-6.7%
6,CC(C)C(=O)Nc1sc2c(c1C(N)=O)CCN(Cc1ccccc1)C2.Cl,-108%
7,CCOc1cc(/C=N/NC(=O)c2ccncc2)ccc1OS(C)(=O)=O,-3.33%
8,c1ccc(-c2nc(N3CCCCCC3)c3ccccc3n2)nc1,-77.5%
9,O=[N+]([O-])c1cc(C(F)(F)F)ccc1NC1CCN(Cc2ccccc2)C1 (stereo not drawn),-66.6%
10,c1ccc(-c2cc(N3CCOCC3)nc(-c3ccccc3)n2)cc1,-5.46%
11,Cc1ccc2c(CC(=O)N3CCN(c4ccccc4)CC3)coc2c1,-22%
12,Cc1oc(-c2ccccc2F)nc1CN1CCC(C(=O)NC2CC2)CC1,-34.3%
13,O=[N+]([O-])c1cc(-c2nc3nc4ccccc4nc3n2CCc2ccccc2)cc([N+](=O)[O-])c1,3.97%
14,CCc1ccc2nc(SCC(=O)Nc3nnc(C)s3)c(C)cc2c1,16%
15,Cc1ccc(S(=O)(=O)N(CC(=O)NCC2CCCO2)Cc2ccc(F)cc2)cc1 (stereo not drawn),-10.6%
16,COCc1c(C#N)c(NCCc2ccc(F)cc2)nc(C)c1[N+](=O)[O-],1.39%
17,O=C(CCCCCN1C(=O)[C@@H]2Cc3ccccc3CN2C1=O)Nc1cccc(F)c1,-67.9%
18,O=S(=O)(NCCCCCNS(=O)(=O)c1ccccc1)c1ccccc1,-2.98%
19,O=C(COC(=O)C1CCN(S(=O)(=O)c2cccs2)CC1)c1ccccc1,20.6%
20,COc1ccc(Oc2ccccc2/C=N/O)cc1,4.99%

# From PMC4336329 (PLoS ONE, 2015)
